The source of these data is ChEMBL document CHEMBL4513216, “Probing the Open Global Health Chemical Diversity Library for Multistage-Active Starting Points for Next-Generation Antimalarials” (ACS Infect Dis, 2020).

About 8,600 (12%) of roughly 69,000 compounds showed an effect of 50% or more. The entries come from a sample that favours strong results as a whole.

The assay concerns Plasmodium berghei. The assay is described as follows: Screen against P. berghei liver stage (PbLuc), transformed with Luciferase, at 10uM. The class given is functional, HepG2. Particulars: tested at 10 uM.
Take `Cc1ccc(-c2noc(CCC(=O)NC(C)Cn3cccn3)n2)cc1` (stereo not drawn): the INHIBITION was found to be 22.6%. For `CC(C)(C)OC(=O)N1CCC(C(=O)NCc2ccccc2)C1` (stereo not drawn) the value was -10.3%; for `Cn1nccc1-c1ncc2c(c1C(=O)O)CCN(Cc1cccnc1)C2`, 13.7%; for `Cc1csc(C(=O)N2CCC(S(C)(=O)=O)CC2)c1`, 43.7%. With `c1cn(-c2cnc(C3CCCNC3)cn2)cn1` (stereo not drawn), the INHIBITION was 24.4%. Turning to `CCCn1nccc1NC(=O)CN1CCc2c(nc(C(C)C)n2C)C1`, the INHIBITION is given as 12.7%. Turning to `CC(CNC(=O)N1CCN(Cc2ccon2)CC1)N(C)C1CC1` (stereo not drawn), the INHIBITION amounted to 4.62%. For `Cc1c[nH]c(CN2CCOC(c3ccc(Cl)cc3)C2)c(C)c1=O` (stereo not drawn) the value was 79.3%. On to `Cc1ccccc1CS(=O)(=O)c1nnc(C(C)NC(=O)OC(C)(C)C)o1` (stereo not drawn), for which the INHIBITION was found to be 46.6%. As to `CCc1ncc2c(n1)CN(CC1CCCCO1)CC2` (stereo not drawn), the INHIBITION worked out at 9.35%. For `COCC(=O)N1CCC(c2cc(-c3ccc(C)cc3)n[nH]2)C1` (stereo not drawn) the value was -16.9%; for `Cn1cc(C2CCCN2Cc2csc(C3CCCC3)n2)cn1` (stereo not drawn), 42%; for `O=S1(=O)CCC(CNS(=O)(=O)N2CCc3ccccc3C2)C1` (stereo not drawn), 52.2%. On to `CC(C)OCc1ncn2c1CN(Cc1ccc(F)cc1)CCC2`, for which the INHIBITION is given as 9.67%. For `Cc1ccc(CN2CCn3c(CN4CCN(C)CC4)cnc3C2C)s1` (stereo not drawn) the value was 24.3%. In the case of `CCn1nnc2c1C(COCCN(C)C)CN(c1nncs1)C2` (stereo not drawn) it was 57.1%.

As for `Cc1ccc(S(=O)(=O)N2C[C@H]3C[C@H](NC(=O)c4ccnn4C)[C@H]3C2)cc1`, the INHIBITION came out at 77.9%. In the case of `COc1ccccc1COCC(O)CN1CC(n2cccn2)C1` (stereo not drawn) it was 19.85%. In the case of `Cc1cccn2c(CNC(C)CO)cnc12` (stereo not drawn) it was 24.7%; in that of `Cc1nc(C)n(CC2CCCCN2CC(=O)Nc2nnc(C)s2)n1` (stereo not drawn), 4.71%; in that of `CCn1cc(-n2cc3nc(N4CCC(O)CC4)[nH]cc-3c2=O)cn1`, -10.6%.

Take `CC(C)n1ccc(C(=O)NCC(O)c2c(Cl)cccc2Cl)n1` (stereo not drawn): the INHIBITION is reported as 24.3%. For the compound `Cc1nccn1CC1CCCN(C(=O)c2cnn(C)c2)C1` (stereo not drawn), the INHIBITION is 20.4%.

As for `CN1C[C@@H](O)[C@]2(CCN(C(=O)c3ccccc3)C2)S1(=O)=O`, the INHIBITION is 8.61%. For `Cc1ccc(N2CCC3(CCCN3Cc3ccn(C)n3)CC2)nn1` the value was 53.9%. In the case of `CCC(c1ccc(F)cc1F)S(=O)(=O)CCO` (stereo not drawn) it was 23.8%; in that of `CCn1cc(NS(=O)(=O)c2ccc(Br)s2)c(C(N)=O)n1`, 61.6%; in that of `Cc1cc(S(=O)(=O)N2CCCc3cc(Br)ccc32)sc1C(=O)O`, 54.3%. For `c1ncc2c(n1)CN(Cc1nc(-c3ccsc3)no1)CC2` the value was -16%; for `Cc1ccc(C2CSCCN2C(=O)c2ccnc(N(C)C)c2)o1` (stereo not drawn), 12.3%.

Turning to `Cc1ccc(C(=O)NCCSCc2cccs2)cn1`, the INHIBITION is reported as 8.75%.

On to `Cc1cc(N2CCCC2c2nc(C)cc(CCC(=O)O)n2)ncn1` (stereo not drawn), for which the INHIBITION was 9.93%. For `Cc1nc(C(=O)NCc2ccc(N3CCNC(=O)C3)c(F)c2)cs1` the value was -11.7%; for `Cc1ccsc1C(=O)N1CCCn2c(nc(CN(C)C)cc2=O)C1`, -10.3%; for `CSC1(CNC(=O)c2cccc(-n3cccn3)c2)CCOCC1`, -46.4%. `COc1cc(CNC(=O)c2cc(S(C)(=O)=O)ccc2C)ccn1`: the INHIBITION worked out at 1.51%.

`COc1ccccc1OC1CCN(C(=O)c2cccc(O)c2C)CC1`: the INHIBITION was 19.3%. With `Brc1ccc(CNCc2nnc3n2CCC3)s1`, the INHIBITION amounted to 36.7%.

In the case of `CC(C)Cc1cc(C(=O)N2CC(OCc3ccccc3F)C2)n(C)n1`, the INHIBITION worked out at 43.2%. For the compound `CC1(C)CNC(=O)c2nc(CCN3CCOCC3)[nH]c2C1`, the INHIBITION stood at -13%. For the compound `Cn1cc(CN2CCCC(CCc3c(F)cccc3F)C2)cn1` (stereo not drawn), the INHIBITION worked out at 30.5%. In the case of `CC(C)CCN1Cc2c(C(=O)N3CCCC3)nn(C)c2C1` it was 60%; in that of `COc1cc(/C=C/c2ncc(C(=O)O)s2)cc(Cl)c1OC`, 41.5%; in that of `CC(NCc1c(C(C)C)nn(C)c1N(C)C)C(=O)NC1CCCC1` (stereo not drawn), -5.94%. For `O=C(c1ccccc1F)N1C[C@H]2CCC[C@@]2(COCc2ccncc2)C1` the value was 15.4%. As to `Cn1cc(N2CC3(CCN(Cc4nccn4C)C3)CC2=O)cn1` (stereo not drawn), the INHIBITION was found to be 14.8%. In the case of `COc1ccc(CNCc2ccnc(N3CCOCC3)c2)c(OC)c1` it was 29.6%. Take `O=C(NC1CC1)[C@@H]1C[C@@H]2CCN(Cc3ccccc3)C[C@H]2O1`: the INHIBITION was 29.9%. For `CCCNC(=O)c1ncn2c1CN(CC(C)C)S(=O)(=O)c1ccccc1-2`, the INHIBITION amounted to 57.9%.

For `O=S(=O)(c1cncc(F)c1)N1CCC2(CCCCC2)C1`, the INHIBITION is listed as 19.3%. For `Cc1cccc(CN2CC[C@H]3O[C@H](C(=O)Nc4cnccn4)CC[C@H]32)n1` the value was 34.3%; for `NC(=O)c1ccccc1-n1cc(-c2cccc(C(=O)O)c2)cn1`, 71.5%.

In the case of `CCc1nc(CNc2cc(C)nc(-c3cccnc3)n2)cs1`, the INHIBITION is 54.9%. On to `O=C(c1cocn1)N1CCC2(CC1)COC(COCc1ccccn1)C2` (stereo not drawn), for which the INHIBITION came to 8.03%. As for `Cc1nc(C)n(CC2CCCN2Cc2cc(-c3cccs3)on2)n1` (stereo not drawn), the INHIBITION is listed as 40.65%. For the compound `Cc1ccc(S(=O)(=O)N(C)Cc2cnccn2)cc1N(C)C`, the INHIBITION is 26%. `Cn1cc(CCC(=O)N2C[C@H]3CC[C@@H](C2)N(Cc2ccccn2)C3)cn1`: the INHIBITION is listed as 6.11%. For the compound `Cc1nn(C)c(N(C)C)c1CNC1CCOc2ccccc21` (stereo not drawn), the INHIBITION was found to be -5.05%. For `COc1cccc(CN2C[C@@H]3CC[C@@](O)(c4ccccn4)[C@@H]3C2)c1OC` the value was 24.8%; for `Cc1nn(C)c(C)c1CC(=O)N1CCCC(n2cccn2)C1` (stereo not drawn), 7.13%.

As to `Cc1c(Cl)c(C(F)(F)F)nn1C(C)C(=O)NN1CCN(C)CC1` (stereo not drawn), the INHIBITION is 35.7%. For `Cc1cnc(-c2nc(C3CCN(Cc4ccccc4O)CC3)no2)cn1` the value was 23.7%. In the case of `Cc1cc(NCC2(O)CCOCC2)nc2ccccc12` it was 71.7%; in that of `Cc1csc2ncc(-c3ccnc(N4CCCC4)n3)c(=O)n12`, -71.6%; in that of `Cc1nn(CCc2nnc(NCC(C)C)s2)c(C)c1Br`, 7.38%. `O=C(CCc1nccs1)N1CCN(c2nccs2)CC1`: the INHIBITION is -2.19%. For `Cc1cccc(CN2CCCC2(C(N)=O)c2cnccn2)n1` (stereo not drawn) the value was 42.4%; for `CCCNC(=O)c1cc2c(s1)CCN2C(=O)CN(C)C`, -25.2%.
